Bioassay records from PubChem.
Most compounds without a hit are left out; they make up all but 11% or so of the library.
HCV inhibitor – blocks hepatitis C virus; 340,000 tested, 3.4% active; AID 651820; Potency, µM (titrated, usually from 41.8 µM), for inactives: at the highest dose activity change, negative = inhibition, actives largely listed as inhibitors; Huh7.5.1 HCVcc-Cre infection, luciferase reporter, 44 h
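Cells (1,000/well) were plated 4 h before compound, then infected with HCVcc-Cre virus (~0.5 moi). After 44 h further culture, infection was read as luciferase luminescence following a 15 min substrate incubation at room temperature.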
Pf growth 48h – P. falciparum growth inhibition at 48 hours (one generation) | P. falciparum luciferase growth in erythrocytes, 48 h | Potency, µM (series often up to 28.7 µM), for the others: at the top dose activity change, negative = inhibition, usual class: inhibitors | 310,000 tested, 5.9% active | AID 504832
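Parasite viability was followed by luminescence of a genomically integrated firefly luciferase. Cultures held 0.1% parasitemia at 2% hematocrit (final), incubated under 5% CO2 at 37 C.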
Pf growth 96h – inhibits malaria parasite growth, 96 h | AID 504834 | 320,000 tested, 6.9% active | Potency, µM (doses to about 28.7 µM), for the others: at the highest dose activity change, negative = inhibition, hits mostly inhibitors | P. falciparum luciferase reporter growth, 96 h
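Luminescence readout: decreased luciferase signal marks inhibited growth of reporter-expressing P. falciparum in infected red cells (2% hematocrit, 0.05% parasitemia final), exposed to compound two generations (96 h, 37 C, 5% CO2).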
AMA1-RON2 inh – disrupts binding of P. falciparum AMA1 to RON2; AlphaScreen AMA1-biotinylated RON2 peptide binding; Potency, µM (doses to about 58.2 µM), for inactives: at the highest dose activity change, negative = inhibition, usual class: inhibitors; 360,000 tested, 0.2% active;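 further: 0% = vehicle wells and -100% = peptide control; nearly all actives have a fitted effect of over 45% in size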
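AMA1 (3D7) with his tag at 25 nM final met compounds first, then biotinylated RON2 peptide at 25 nM; detection used donor plus acceptor beads, 10 µg/mL apiece, read by AlphaScreen after 30 min at room temperature.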
Active calls of the source: *; ? = inconclusive; . = not tested or not shown; [ ] = another dose, or the depositor's remark. The call rests on the fitted dose curve; in most records, active means well fitted curve in the direction sought with a large enough effect; inconclusive means small, poorly fitted or top-dose-only effect, or another doubt; inactive means no such curve, though single readings can be large; an effect the other way counts as inactive or inconclusive. Unless noted, on the % scale 0 is the no-effect control and ±100 the full control effect; potency means the concentration at half of the fitted maximal effect.

SMILES	HCV inhibitor	Pf growth 48h	Pf growth 96h	AMA1-RON2 inh
CCOc1cc(-c2cn(S(=O)(=O)c3cccc4nsnc34)nc2N)cc(OCC)c1OCC	?	.	?	-1%
O=C(C[C@@H]1C=C[C@H](NC(=O)Cc2ccccn2)[C@@H](CO)O1)NCCc1ccccc1	.	.	.	2%
COc1cc2c(cc1NC(=O)C(C)OC(=O)C1CC(=O)N(Cc3ccco3)C1)oc1ccccc12 (stereo not given)	14µM*	.	123%	-14%
COc1ccc(SCCC(=O)NCc2ccncc2)cc1	20%	28%	13%	23%
COc1ccccc1-c1sc2ccccc2c1-c1ccc2c(c1)OCO2	?	4.7µM*	5.2µM*	-11%
CC1(C)C=C(c2ccc(O)cc2)CC(C)(C)N1	14%	4%	13µM*	0%
CCOC(=O)/C(=N\Nc1ccc(OC)cc1)c1csc(Nc2ccccc2)n1	1µM*	.	10µM*	-4%
CC/C(C)=N\N=C\c1c(O)n(CC)c2cc(C3=NNC(=O)CC3)ccc12	-12%	?	10µM*	-5%
Cc1ccc(S(=O)(=O)N2CCOCC2)cc1NC(=O)COC(=O)CNC(=O)c1ccccc1	2%	31%	-4%	5%
O=[N+]([O-])c1ccc(O)c(CNCc2ccccc2)c1	18%	.	.	21%
O=C(CCCn1c(SCC(=O)NCC2CCCO2)nc2ccccc2c1=O)NCc1ccccc1 (stereo not given)	6%	.	9.3µM*	?
COC(=O)[C@]1(Cc2ccccc2)N[C@H](c2ccc(-c3ccccc3)cc2)[C@@H]2C(=O)N(C)C(=O)[C@@H]21	?	?	?	-11%
Cc1cc(Nc2ccc(C(C)C)cc2)n2ncnc2n1	-6%	1µM*	20%	9%
CC1C(=O)N2CCCc3cc(NC(=O)C(=O)NCCc4ccc(F)cc4)cc1c32 (stereo not given)	11µM*	?	?	8%
N#CC12CCCCC1CC1CCCCC1(C#N)N2Cc1ccccn1 (stereo not given)	28%	?	9.3µM*	7%
COc1ccc(NC(=O)c2ccc(-n3nc(C)cc3C)cc2)cc1OC	7.1µM*	8%	57%	-7%
O=C(CNc1cccc(S(=O)(=O)N2CCOCC2)c1)Nc1cccc(Br)c1	?	6.6µM*	9.3µM*	-14%
O=C(NCc1ccc(Cl)cc1)C1CCC(CNS(=O)(=O)c2ccccc2)CC1 (stereo not given)	-4%	-20%	-1%	5%
Cc1ccc(S(=O)(=O)N(CC(=O)Nc2cccc(C(F)(F)F)c2)C(=O)N2CCN(C)CC2)cc1	10%	31%	43%	-8%
Cc1ccc(S(=O)(=O)N2CCC(C(=O)OC(C)C(=O)NC3CCCCC3C)CC2)cc1C (stereo not given)	2%	?	?	-5%
CC(C)(C)c1cc(C(=O)Nc2cccnc2)cc(C(=O)Nc2cccnc2)c1	?	.	0.83µM*	19%
COc1ccc(-c2csc(C3=C(O)CN(CCCN4CCCC4=O)C3=N)n2)cc1OC	5%	-1%	9%	24%
Cc1[nH]c2ccccc2c1C(=O)CN1CC=C(c2ccccc2)CC1	3%[0.335 µM]	12µM*	?	1%
CCc1[nH]nc2c1C(c1ccc(Br)s1)C(C#N)=C(N)O2 (stereo not given)	?	-2%	7%	-25%
CCn1c(O)c(N=NC(=O)c2cccnc2)c2cc(Br)ccc21	?	10µM*	?	3%
SMILES	HCV inhibitor	Pf growth 48h	Pf growth 96h	AMA1-RON2 inh
O=C(NCC1CCCO1)C(=O)N/N=C/c1cc(Cl)ccc1O (stereo not given)	8%	?	-8%	11%
Cc1nn(C)c(C)c1NC(=O)COc1ccc(Cl)cc1	11µM*	-1%	2%	1%
COc1cc(/C=N/Nc2cc(C)nc(N)n2)ccc1O	-8%	-31%[0.00184 µM]	?	70%
COC(=O)/C=C1\N/C(=N/c2nc(C)c3cc(OC)ccc3n2)NC1=O	?	?	-16%	2%
Cn1c(-c2ccsc2)c(-c2cccs2)c2cc(Br)ccc21	?	-1%	?	-10%
O=C(Nc1ccccc1Cl)N1CCSc2ccccc21	-5%	1.5µM*	-11%	-7%
Cc1c(Nc2cc(Cl)c3nonc3c2[N+](=O)[O-])c(=O)n(-c2ccccc2)n1C	4µM*	-18%	-79%	1%
Cc1cc(C(=O)CCl)c(C)n1CCc1ccc(Cl)cc1	10µM*	?	8.3µM*	-10%
Cc1cc(NC(=O)c2n[nH]c(=O)c3ccccc23)ccc1Br	6%	25%	?	-3%
CCOC(=O)N1CCC(N(CCN(C)C)C(=S)Nc2ccc(Oc3ccccc3)cc2)CC1	11µM*	-10%	-84%	15%
Cc1cccc(Nc2ncnc3ccccc23)c1	-13%	64%	-20%	-5%
CCCCNc1nnc(SCC(=O)c2c[nH]c3ccccc23)s1	-13%	10µM*	8.3µM*	8%[11.6 µM]
O=C(/C=C/c1ccc(OCCCF)cc1)Nc1ccnc(-c2ccncc2)n1	?	13µM*	13µM*	-5%
COc1cccc(CNC(=O)c2ccc(C)c(S(=O)(=O)N3CCOCC3)c2)c1	?	?	?	2%
CC(=O)c1ccc(N2CCN(C(=O)c3nn(Cc4ccccc4)c(=O)c4ccccc34)CC2)cc1	?	3.7µM*	-4%	-3%
CCOC(=O)c1c(C)nc2sc(C(N)=O)c(N)c2c1-c1ccc(OC)cc1	?	7%	.	-3%
Cc1cccc(-c2cc3c(N=O)c4ccccc4c-3n[nH]2)c1	11µM*	38%	45%	-4%
COC(=O)c1ccc(OCC(O)CN2CCc3cc(OC)c(OC)cc3C2c2ccccc2)cc1 (stereo not given)	7.9µM*	?	10µM*	?
CCOC(=O)CCCSc1nnc(CCCCCN2C(=O)c3cccc4cccc(c34)C2=O)o1	5%	?	1.9µM*	13%
CNc1nc(Cl)c(SC)c(N2CCOCC2)n1	0.89µM*	23%	1%	126%
